# PubChem BioAssay (NCI)
# Several values for one entry are separate records, joined by “and”; a condition that tells them apart may be missing. Equal values may be shown once. Compounds without any hit were thinned out: in the full panel of roughly 83,000, 20% have a hit.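 Plates (96-well) were seeded with cells, treated with compound at one concentration, and incubated for 48 hours before percent growth was determined.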 Activity calls are given as the source filed them. How the source made its calls: active means growth percent below 10; inactive means the rest.
# Test system: HL-60(TB) leukemia
# Assay: NCI-60 one-dose screen, 48 h (100 = growth as untreated, 0 = no growth, -100 = all killed)
# Details: 10 µM unless noted
row,Structure (SMILES),growth
1,COc1cc2c(cc1OCCCCCn1c3ccccc3c3ccccc31)N=C[C@@H]1CCCN1C2=O,-46.7% (active)
2,Cc1cc(C)c2c(c1)N(C)c1ncnc(-n3cnc4cc(C)ccc43)c1CC2C (stereo not given),11.1% (inactive)
3,CCOc1cccc(Nc2nc(N)nc3[nH]c4ccc(O)cc4c23)c1,53% (inactive)
4,OCCOc1c(Cl)cc(Cl)cc1Cl,118% (inactive)
5,O=C(Nc1cccc2ccccc12)NC1CC1,108% (inactive)
6,CCOC(=O)C(CCC#N)(CCC#N)C(=O)OCC,103% (inactive)
7,CCN(CC)CCCOc1ccc2c(c1)O/C(=C\c1cccc(OC)c1)C2=O,97.4% (inactive)
8,CC(=O)Oc1c(Cl)c(Cl)c(Cl)c(Cl)c1Cl,82.2% (inactive)
9,CN(C)CCCC1(c2ccc(F)cc2)OCc2cc(-c3cccc4[nH]ccc34)ccc21 (stereo not given),31.6% (inactive)
10,COc1cc2cc(Oc3ccc(NC(=O)Nc4ccc(Cl)c(C(F)(F)F)c4)cc3)c(C)nc2cc1OCCN1CCCCC1,30.5% (inactive)
11,O=C(C[n+]1cccc2cc(Cl)ccc21)c1ccc2c(c1)CCCC2,-28.3% (active)
12,COc1ccc(C(=O)c2nc3ccccc3n2CC(=O)c2ccc(Cl)cc2)cc1,-13.2% (active)
13,CCN(CCNS(C)(=O)=O)c1ccc(N)c(C)c1,11.5% (inactive) and 77.3% (inactive)
14,CCn1cc(C(=O)N/N=C/c2cccs2)c(=O)c2cc(F)c(N3CCNC(C)C3)c(F)c21 (stereo not given),105% (inactive)
15,CCOC(=O)c1c(C)nc2c(c1N)CC(=O)N2Cc1cc(F)cc(Cl)c1,79.1% (inactive)
16,Nc1c(C(=O)Nc2ccccc2C(F)(F)F)sc2nc3c(cc12)CCC3,86.8% (inactive)
17,COc1cccc(/C=C/C(=O)c2cc3c(N)c(C(=O)Nc4ccccc4)sc3nc2C)c1,16.9% (inactive)
18,O=C(CNc1nnc(-c2cccnc2SCc2ccccc2)s1)Nc1nc(Cl)cc(Cl)n1,96.2% (inactive)
19,CN(CCc1ccccn1)c1ccccc1,34.4% (inactive)
20,O=S(=O)(Nc1ccc(-c2nc(-c3cccc(OCCN4CCOCC4)c3)c(-c3ccnc(Br)c3)[nH]2)cc1)c1ccccc1,-2.01% (active)

row,Structure (SMILES),growth
1,O=c1c(/C=C/c2ccco2)nnc(SCCN2CCOCC2)n1/N=C/c1ccc([N+](=O)[O-])cc1,87.9% (inactive)
2,O=C(Cc1ccccc1[N+](=O)[O-])c1ccc2c(c1)OCO2,99.7% (inactive)
3,C#Cc1ccccc1NC(=O)c1sc2nc3c(cc2c1N)CCCCC3,99.7% (inactive)
4,O=C1/C(=C2/C=Nc3ccccc32)N(O)c2ccccc21,8.87% (active)
5,CCNCCCn1c2c(c3ccc(F)cc3c1=O)C(=O)c1cc(OC)cnc1-2,-25.5% (active)
6,Cn1cc([C@@H]2Nc3ccc4[nH]ncc4c3[C@H]3[C@H]4CCC(C4)[C@H]32)c(C(F)(F)F)n1,7.12% (active)
7,S=c1[nH]cccc1-c1nnc2n1Nc1nc3ccc(Cl)cc3cc1CS2,104% (inactive)
8,CN1CCN(c2ccc(NC(=O)c3cncnc3Nc3ccc(OCc4ccccn4)c(Cl)c3)cc2)CC1,-57.9% (active)
9,Cc1ccc(-n2c(=S)[nH]c3sc4c(c3c2=O)CCC(=O)C4)cc1,4.93% (active)
10,O=C(Nc1cccc(Cl)c1)OCC(COC(=O)Nc1cccc(Cl)c1)(COC(=O)Nc1cccc(Cl)c1)[N+](=O)[O-],45% (inactive)
11,CN1CCN(CCOc2ccc(-c3cnc4c(-c5ccccc5F)cnn4c3)cc2)CC1,-30.2% (active)
12,O=Nc1c(O)ccc2ccccc12.O=Nc1c(O)ccc2ccccc12.O=Nc1c([O-])ccc2ccccc12.[Fe+3],105% (inactive)
13,COc1ccc(/C=C(/C#N)n2nnc3cccc(F)c32)cc1,-9.75% (active)
14,O=[N+]([O-])c1ccc(Nc2nc(NCCN3CCOCC3)ncc2[N+](=O)[O-])cc1,102% (inactive)
15,CCN(CC)c1ccc(/C=C/C(=O)c2ccc(Nc3nc(Nc4ccccc4)nc(Nc4ccccc4)n3)cc2)cc1,45.6% (inactive)
16,COCCCNC1=C(C#N)C(=O)NC(c2cccs2)S1 (stereo not given),145% (inactive)
17,CCNC(=O)CCCCC(=O)c1c(C)[nH]c(/C=C2\N=C(c3ccc[nH]3)C=C2OC)c1C,66.9% (inactive)
18,O=C(NO)c1ccc(-n2nc(-c3ccccc3)c3ccccc32)cc1,62.4% (inactive)
19,COc1ccc2c(c1)O/C(=C/c1ccc(OCC(=O)c3ccccc3)cc1)C2=O,88.7% (inactive)
20,CCCCCCCNc1nc(C=O)ncc1-c1ccc(C(F)(F)F)cc1,64.4% (inactive)
